Measurements: PubChem BioAssay AID1159580 (chemical genetic matrix, 2015)
The whole screen tested about 5,500 compounds, of which about 2,000 (36%) were called active. Inconclusive results (about 18%) are left out. Cut-off read from the data, not from the text of the source: active = normalized growth mostly below about 0.91 (no sharp cut-off); inconclusive = no clear call, values can overlap the other calls; inactive = mostly above about 0.92. Some of the results follow.

Assay: chemical genetic growth profiling, strain panel (AID 1159580);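 note: tested at 20 µM; growth read once vehicle control cultures reached saturation at 30 °C; 1 = growth at the plate median or of vehicle wells; lower values mean less growth of the strain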
Conditions: growth OD

Measured: normalized growth

CN1CC(CO)=C[C@@H]2c3cccc4[nH]cc(c34)C[C@H]21
inactive: S. cerevisiae deletion strains, locus YAL013W, strain DEP1, active compounds read low 0.994 | S. cerevisiae deletion strains, locus YBR021W, strain FUR4, active compounds read low 1.02 | S. cerevisiae deletion strains, locus YBR229C, strain ROT2, active compounds read low 0.967 | S. cerevisiae deletion strains, locus YCL029C, strain bik1, active compounds read low 1.01 | S. cerevisiae deletion strains, locus YDL035C, strain GPR1, active compounds read low 0.99 | S. cerevisiae deletion strains, locus YDL074C, strain BRE1, active compounds read low 0.957 | S. cerevisiae deletion strains, locus YDL101C, strain DUN1, active compounds read low 0.97 | S. cerevisiae deletion strains, locus YDL134C, strain PPH21, active compounds read low 0.998 | S. cerevisiae deletion strains, locus YDL185W, strain tfp1, active compounds read low 0.982 | S. cerevisiae deletion strains, locus YDL192W, strain arf1, active compounds read low 1.01 | S. cerevisiae deletion strains, locus YDR101C, strain arx1, active compounds read low 1.01 | S. cerevisiae deletion strains, locus YDR150W, strain NUM1, active compounds read low 0.991 | S. cerevisiae deletion strains, locus YDR162C, strain NBP2, active compounds read low 0.964 | S. cerevisiae deletion strains, locus YDR318W, strain mcm21, active compounds read low 1.02 | S. cerevisiae deletion strains, locus YDR388W, active compounds read low 1.01 | S. cerevisiae deletion strains, locus YDR502C, strain sam2, active compounds read low 0.993 | S. cerevisiae deletion strains, locus YEL061C, strain CIN8, active compounds read low 0.995 | S. cerevisiae deletion strains, locus YER110C, active compounds read low 1.01 | S. cerevisiae deletion strains, locus YER155C, strain BEM2, active compounds read low 1.01 | S. cerevisiae deletion strains, locus YER167W, strain BCK2, active compounds read low 1.01 | S. cerevisiae deletion strains, locus YGL078C, strain dbp3, active compounds read low 0.997 | S. cerevisiae deletion strains, locus YGL086W, strain mad1, active compounds read low 1.01 | S. cerevisiae deletion strains, locus YGL248W, strain PDE1, active compounds read low 0.988 | S. cerevisiae deletion strains, locus YGR078C, strain PAC10, active compounds read low 0.977 | S. cerevisiae deletion strains, locus YGR135W, strain pre9, active compounds read low 0.985 | S. cerevisiae deletion strains, locus YGR229C, strain SMI1, active compounds read low 0.992 | S. cerevisiae deletion strains, locus YGR252W, strain gcn5, active compounds read low 1.05 | S. cerevisiae deletion strains, locus YHR030C, strain SLT2, active compounds read low 1.01 | S. cerevisiae deletion strains, locus YHR079C, strain IRE1 (second series), active compounds read low 1.01 | S. cerevisiae deletion strains, locus YHR094C, strain hxt1, active compounds read low 1.01 | S. cerevisiae deletion strains, locus YHR129C, strain ARP1, active compounds read low 1.01 | S. cerevisiae deletion strains, locus YHR200W, strain rpn10, active compounds read low 1.01 | S. cerevisiae deletion strains, locus YIL066C, strain RNR3, active compounds read low 0.983 | S. cerevisiae deletion strains, locus YIL073C, strain SPO22, active compounds read low 1.05 | S. cerevisiae deletion strains, locus YIL125W, strain kgd1, active compounds read low 0.996 | S. cerevisiae deletion strains, locus YIR030C, strain dcg1, active compounds read low 1 | S. cerevisiae deletion strains, locus YJL095W, strain BCK1, active compounds read low 0.995 | S. cerevisiae deletion strains, locus YJL134W, strain LCB3, active compounds read low 0.989 | S. cerevisiae deletion strains, locus YJL168C, strain set2, active compounds read low 0.998 | S. cerevisiae deletion strains, locus YJL187C, strain SWE1 (second series), active compounds read low 0.975 | S. cerevisiae deletion strains, locus YJR043C, strain POL32, active compounds read low 1.03 | S. cerevisiae deletion strains, locus YJR075W, strain HOC1, active compounds read low 0.945 | S. cerevisiae deletion strains, locus YKL009W, strain mrt4, active compounds read low 1.01 | S. cerevisiae deletion strains, locus YKL068W, active compounds read low 0.999 | S. cerevisiae deletion strains, locus YKL085W, strain MDH1 (second series), active compounds read low 1.02 | S. cerevisiae deletion strains, locus YKL085W, strain MDH1, active compounds read low 1.02 | S. cerevisiae deletion strains, locus YKL190W, strain CNB1, active compounds read low 0.994 | S. cerevisiae deletion strains, locus YKR001C, strain vps1, active compounds read low 1.02 | S. cerevisiae deletion strains, locus YLR039C, strain RIC1, active compounds read low 0.954 | S. cerevisiae deletion strains, locus YLR058C, strain SHM2, active compounds read low 0.982 | S. cerevisiae deletion strains, locus YLR102C, strain apc9, active compounds read low 1 | S. cerevisiae deletion strains, locus YLR262C, strain YPT6, active compounds read low 0.957 | S. cerevisiae deletion strains, locus YLR268W, strain sec22, active compounds read low 0.975 | S. cerevisiae deletion strains, locus YLR330W, strain CHS5, active compounds read low 1 | S. cerevisiae deletion strains, locus YLR342W, strain FKS1 (second series), active compounds read low 1.03 | S. cerevisiae deletion strains, locus YLR371W, strain rom2, active compounds read low 1.01 | S. cerevisiae deletion strains, locus YLR418C, strain cdc73, active compounds read low 0.966 | S. cerevisiae deletion strains, locus YML016C, strain PPZ1, active compounds read low 1 | S. cerevisiae deletion strains, locus YML032C, strain rad52, active compounds read low 1.01 | S. cerevisiae deletion strains, locus YML124C, strain tub3, active compounds read low 1.01 | S. cerevisiae deletion strains, locus YMR078C, strain ctf18, active compounds read low 1.01 | S. cerevisiae deletion strains, locus YMR223W, strain ubp8, active compounds read low 1.02 | S. cerevisiae deletion strains, locus YMR263W, strain SAP30, active compounds read low 0.955 | S. cerevisiae deletion strains, locus YMR307W, strain GAS1, active compounds read low 1.06 | S. cerevisiae deletion strains, locus YNL067W, strain RPL9B, active compounds read low 0.987 | S. cerevisiae deletion strains, locus YNL128W, strain TEP1, active compounds read low 0.939 | S. cerevisiae deletion strains, locus YNL153C, strain GIM3, active compounds read low 0.975 | S. cerevisiae deletion strains, locus YNL233W, strain BNI4, active compounds read low 0.99 | S. cerevisiae deletion strains, locus YNL250W, strain rad50, active compounds read low 0.988 | S. cerevisiae deletion strains, locus YNL271C, strain bni1, active compounds read low 1.01 | S. cerevisiae deletion strains, locus YNL298W, strain CLA4, active compounds read low 1.01 | S. cerevisiae deletion strains, locus YNL307C, strain MCK1, active compounds read low 1.02 | S. cerevisiae deletion strains, locus YNL322C, strain KRE1, active compounds read low 0.982 | S. cerevisiae deletion strains, locus YNR052C, strain pop2, active compounds read low 1.01 | S. cerevisiae deletion strains, locus YOL006C, strain TOP1, active compounds read low 0.983 | S. cerevisiae deletion strains, locus YOL012C, strain htz1 1.85 | S. cerevisiae deletion strains, locus YOL147C, strain pex11, active compounds read low 1.01 | S. cerevisiae deletion strains, locus YOR061W, strain CKA2, active compounds read low 0.963 | S. cerevisiae deletion strains, locus YOR069W, strain VPS5, active compounds read low 1 | S. cerevisiae deletion strains, locus YOR136W, strain idh2, active compounds read low 1.01 | S. cerevisiae deletion strains, locus YOR144C, strain elg1, active compounds read low 1.01 | S. cerevisiae deletion strains, locus YOR184W, strain ser1, active compounds read low 1.02 | S. cerevisiae deletion strains, locus YOR316C, strain cot1, active compounds read low 1 | S. cerevisiae deletion strains, locus YPL055C, strain LGE1, active compounds read low 0.938 | S. cerevisiae deletion strains, locus YPL241C, strain CIN2, active compounds read low 0.997 | S. cerevisiae deletion strains, locus YPR119W, strain clb2, active compounds read low 1.01 | S. cerevisiae deletion strains, locus YPR141C, strain kar3, active compounds read low 0.998 | S. cerevisiae deletion strains, locus YPR163C, strain tif3, active compounds read low 1.01 | S. cerevisiae deletion strains, locus YPR167C, strain met16, active compounds read low 0.996 | S. cerevisiae deletion strains, strain wtn01, active compounds read low 0.995 | S. cerevisiae strains, strain wild type, active compounds read low 0.99
